Screens (PubChem BioAssay)
Compounds with a hit are over-represented: about 1.4% of the library has one in this group of screens.
Sa RN4220 lethal – S. aureus RN4220 growth inhibition. AID 1259311. inhibition, % (no concentration beside the values). hit rate 0.33% among 330,000. OD600, 16 h; in the data active = inhibition above about 85%;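 note: plate controls were untreated cells for no effect and reference antibiotic for full effect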
ugtP null kill – growth inhibition of S. aureus ugtP deletion strain; hit rate 0.54% among 330,000; growth inhibition, % (no concentration beside the values); S. aureus RN4220 ugtP deletion, OD600 growth, 16 h; in the data active = growth inhibition above about 68%;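 note: plate controls were untreated wells for no effect and antibiotic for full effect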
BJeLR lethal – kills HRASV12-expressing BJeLR cells; BJeLR (HRASV12) viability, CellTiter-Glo ATP luminescence, 48 h; inhibition, % (no concentration beside the values); hit rate 0.17% among 300,000; AID 1554; in the data active = inhibition above about 50%
PfHsp40 yeast – restores yeast growth despite PfHsp40 toxicity. S. cerevisiae expressing PfHsp40, growth rescue, ATP luminescence. growth rescue, % at 12.5 µM. hit rate 0.68% among 340,000. AID 504582; in the data active = growth rescue above about 28%, passing the limit was not always enough;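 note: yeast W303a lacking pdr1 and pdr3 grown in galactose medium; growth measured after three days at 30 °C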
PrP UTR inh – suppresses PrP 5' UTR mRNA reporter expression | hit rate 0.35% among 340,000 | cell-based PrP 5' UTR mRNA reporter, plate reader | inhibition, % (concentration not given with the values); in the data active = inhibition above about 52%; note: 0 = median of the neutral control wells
Yp Topo-I inh – Y. pestis Topo-I inhibition via cleavage products; hit rate 0.064% among 360,000; activity, % at 10 µM; Y. pestis Topo-I cleavage product accumulation, plate reader; AID 504884; in the data active = activity above about 50%, passing the limit was not always enough
PrP 5UTR single – prion 5' UTR mRNA inhibition, cherry-pick retest | hit rate 48% among 1,100 | cell-based prion protein 5' UTR reporter, plate reader | shares compounds with PrP UTR inh | inhibition, % at 2.5 µM; in the data active = inhibition above about 54%
Numbers without * were called inactive; ! = not confirmed by another sample.

Results for CC=CC=CC(=O)Nc1cccc(C2=NOC3(C2)CC(C(N)=O)N(C(=O)COc2ccc(Cl)cc2)C3)c1 (stereo not drawn) ?
Sa RN4220 lethal: 4; ugtP null kill: -23

How did Nc1c(Cl)ncnc1NCCO do in these assays?
Sa RN4220 lethal: 8; ugtP null kill: 7; BJeLR lethal: 5; PfHsp40 yeast: -1; PrP UTR inh: -33; Yp Topo-I inh: -14

How did C=CCSc1nnc(NC(=O)CSc2nnc(C)s2)s1 do in these assays?
Sa RN4220 lethal: 2; ugtP null kill: -4; BJeLR lethal: 1; PfHsp40 yeast: 0; PrP UTR inh: 81*; Yp Topo-I inh: -2; PrP 5UTR single: -34

Results for CN1CCC(Oc2ccccc2Sc2ccc(C(F)(F)F)cc2)CC1 ?
Sa RN4220 lethal: 4; ugtP null kill: 0; BJeLR lethal: -8; PfHsp40 yeast: 0; PrP UTR inh: -14; Yp Topo-I inh: -4

What do the screens show for `CC(CCN1C(Nc2ccccc2)=NCC1Cc1ccccc1)c1ccccc1` (stereo not drawn)?
Sa RN4220 lethal: -1; ugtP null kill: 1

How did CCOP(=O)(OCC)c1nc(-c2cccc3ccccc23)oc1N1CCCCC1 do in these assays?
Sa RN4220 lethal: 9; ugtP null kill: -13; BJeLR lethal: 2; PfHsp40 yeast: 0; PrP UTR inh: 72*; Yp Topo-I inh: 3; PrP 5UTR single: 1

Results for CC1CN(C(C)CO)C(=O)c2cccc(NC(=O)c3ccncc3)c2OC1CN(C)S(=O)(=O)c1ccccc1 (stereo not drawn) ?
Sa RN4220 lethal: 2; ugtP null kill: -6

How did O=C(Nc1ccccc1)C1=CC(c2ccc(Br)cc2)CC(OCc2ccc(CO)cc2)O1 (stereo not drawn) do in these assays?
Sa RN4220 lethal: -4; ugtP null kill: 1

What do the screens show for `COc1ccc(OC)c(-c2cc(C3CCN(c4cc(Cl)nc(N)n4)CC3)[nH]n2)c1`?
Sa RN4220 lethal: 2; ugtP null kill: -10; BJeLR lethal: 8; PfHsp40 yeast: 0; PrP UTR inh: 3; Yp Topo-I inh: -4

Results for COc1ccc([N+]([O-])=Cc2ccco2)cc1 ?
Sa RN4220 lethal: 0; ugtP null kill: 0

Results for Cc1ccc(S(=O)(=O)C=C2NC(=O)CS2)cc1 ?
Sa RN4220 lethal: 3; ugtP null kill: 1

How did COC(=O)[C@@H]1C(c2ccccc2)(c2ccccc2)[C@@]1(C)C(=O)OC do in these assays?
Sa RN4220 lethal: 7; ugtP null kill: 12; BJeLR lethal: 4; PfHsp40 yeast: 1; PrP UTR inh: -27; Yp Topo-I inh: -2

What do the screens show for `COC(=O)C1C(O)=C(C=Nc2ccc3ccccc3c2)C(=O)CC1(C)C` (stereo not drawn)?
Sa RN4220 lethal: 6; ugtP null kill: 1; BJeLR lethal: 4; PfHsp40 yeast: 0; PrP UTR inh: 80*; Yp Topo-I inh: 1; PrP 5UTR single: 9

What do the screens show for `CCC1SC(CC)C(=O)N(CC(=O)NCc2ccc(F)cc2)C1=O` (stereo not drawn)?
Sa RN4220 lethal: -7; ugtP null kill: 4; BJeLR lethal: 2; PfHsp40 yeast: -1; PrP UTR inh: 78*; Yp Topo-I inh: 0; PrP 5UTR single: -19

Results for CC(=O)c1ccc(-c2cccs2)s1 ?
Sa RN4220 lethal: 5; ugtP null kill: -11; BJeLR lethal: 0; PfHsp40 yeast: 0; PrP UTR inh: 69*; Yp Topo-I inh: 2; PrP 5UTR single: -28

Results for Cc1ccc(C(=O)Nc2nc3ccccc3[nH]2)cc1 ?
Sa RN4220 lethal: 6; ugtP null kill: 1; BJeLR lethal: 25; PfHsp40 yeast: -3; PrP UTR inh: 61*; Yp Topo-I inh: -8; PrP 5UTR single: 65*

How did O=C(Cc1ccccc1)c1ccc(O)cc1 do in these assays?
Sa RN4220 lethal: -3; ugtP null kill: 29; PfHsp40 yeast: 2; PrP UTR inh: -48; Yp Topo-I inh: 0

How did CCc1nnc(NC(=O)C2CCCN2S(=O)(=O)c2ccc3c(c2)OCCO3)s1 (stereo not drawn) do in these assays?
Sa RN4220 lethal: 2; ugtP null kill: 3

Results for COC(=O)C1=C(c2cccc(OCc3ccccc3)c2)CC2CCC1N2C(=O)NCc1ccc(C(F)(F)F)cc1 (stereo not drawn) ?
Sa RN4220 lethal: -13; ugtP null kill: 11

What do the screens show for `C=C1C(=O)O[C@@H]2C[C@@H](C)[C@@H]3C=CC(=O)[C@@]3(C)[C@@H](O)[C@H]12`?
BJeLR lethal: 3; PfHsp40 yeast: -2; PrP UTR inh: 56*; Yp Topo-I inh: 14; PrP 5UTR single: 82*

How did Oc1ccc2c3c1O[C@H]1[C@@H](O)CC[C@@]4(O)[C@@H](C2)N(CC2CCC2)CC[C@]314 do in these assays?
BJeLR lethal: -3; PfHsp40 yeast: -1; PrP UTR inh: 63*!; Yp Topo-I inh: -15; PrP 5UTR single: -6

Results for CC=C(C)C(=O)Nc1cccc(C2=NOC3(C2)CC(C(N)=O)N(C(=O)C2(C)CC2)C3)c1 (stereo not drawn) ?
Sa RN4220 lethal: 3; ugtP null kill: -3

How did COc1ccc(C2CC=C(C(=O)O)CN2S(=O)(=O)c2ccc(C)cc2)cc1OC (stereo not drawn) do in these assays?
Sa RN4220 lethal: 1; ugtP null kill: 0

Results for O=C(CSc1cn(CCNC(=O)c2ccc3ccccc3c2)c2ccccc12)NCc1ccco1 ?
Sa RN4220 lethal: -17; ugtP null kill: -7; BJeLR lethal: -7; PfHsp40 yeast: -1; PrP UTR inh: 58*; Yp Topo-I inh: -7; PrP 5UTR single: 6

How did O=C(NCc1nc2ccccc2[nH]1)C1=CC(c2ccccc2)CC(OCCCCO)O1 (stereo not drawn) do in these assays?
Sa RN4220 lethal: 1; ugtP null kill: 2

Results for CN1C(=O)C(=Cc2ccc(N3CCCCC3)o2)C(=O)N(C)C1=S ?
BJeLR lethal: 3; PfHsp40 yeast: 1; PrP UTR inh: 54*; Yp Topo-I inh: 2; PrP 5UTR single: -12

How did CN(C)CCCN(C(=O)COc1ccc(Cl)cc1)c1nc2cc3c(cc2s1)OCO3 do in these assays?
Sa RN4220 lethal: -3; ugtP null kill: 22; BJeLR lethal: -2; PfHsp40 yeast: -1; PrP UTR inh: -8; Yp Topo-I inh: -21

How did O=S(=O)(NCCc1ccccc1)c1ccc(F)cc1Br do in these assays?
Sa RN4220 lethal: 1; ugtP null kill: -7; PfHsp40 yeast: 0; PrP UTR inh: 53*; Yp Topo-I inh: 4; PrP 5UTR single: -9

How did CCCOc1ccc(C(O)=C2C(=O)C(=O)N(CCN(C)C)C2c2ccco2)cc1 (stereo not drawn) do in these assays?
Sa RN4220 lethal: 2; ugtP null kill: 1
